Experimental data published in PubChem BioAssay (NCI).
Compounds without any hit were thinned out: in the full panel of roughly 83,000, 20% have a hit.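 Percent growth is the endpoint: 0 to 100 indicates growth inhibition (40 means 60% inhibition), 0 means no net growth, and negative values indicate cell death.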 Values without a mark were called inactive. Activity calls are given as the source filed them. The calls were made as follows: active = growth percent below 10; inactive = the rest.

Test system: MDA-MB-468 breast
Test: NCI-60 one-dose screen, 48 h (100 = growth as untreated, 0 = no growth, -100 = all killed)
Settings: 10 µM unless noted

Row | Compound | growth
1 | O=C(c1ccccc1)N(CCCCl)C(=O)N(CCCCl)C(=O)c1ccccc1 | 94.2%
2 | FC(F)(F)c1cccc(Nc2nc(-c3ccccc3)nc3ncccc23)c1 | -21.7% (active)
3 | N[C@H](C(=O)O)[C@@H]1CC(Cl)=NO1 | 29.4% [20 µM]
4 | O=C(N/N=C\c1cccc([N+](=O)[O-])c1)N/N=C/c1cccc([N+](=O)[O-])c1 | 82%
5 | CCSc1nnc2n(Cc3ccccc3)c(=O)c3c(C)c(C(N)=O)sc3n12 | 101%
6 | COc1cc(/C=C/C(=O)/C=C(/C=C/c2ccc(OC(C)=O)c(OC)c2)OB(F)F)ccc1OC(C)=O | 48.8%
7 | CN1C(=O)/C(=C/c2ccc(C(=O)Nc3ncc(Cc4cccc(Cl)c4)s3)cc2)SC1=S | 37.7%
8 | CCCCn1sc(=O)n(Cc2ccc(CNC(=O)OCc3ccc4c(Br)cc(Br)c(O)c4n3)cc2)c1=O | 27.3%
9 | COc1cccc(-c2nc3sccn3c2-c2ccnc(NCCCNS(=O)(=O)c3c(Cl)cccc3Cl)c2)c1 | 49.3%
10 | Nc1c(C(=O)c2ccc(Br)cc2)oc2nc(-c3cnccn3)cc(-c3cccs3)c12 | 99.4%
11 | CC/C(=C(/c1ccc(Cl)cc1)c1ccc(OCCN2CCCC2)cc1)c1ccc(OC)cc1 | 46.5%
12 | CCCCNCCCN(CCCC)CCCNCCCC | 94.2%
13 | c1ccc(C2NCCNC2c2ccccc2)cc1 (centres undefined) | 111%
14 | O=[N+]([O-])c1ccc(N/N=C\c2cc(Cl)ccc2O)nc1 | -2.47% (active)
15 | CC(=O)O[C@H]1CC[C@]2(C)[C@H]3CC=C4[C@@H]5CC(C)(C)CC[C@]5(C(=O)NCCNCCN)CC[C@@]4(C)[C@]3(C)CC[C@H]2C1(C)C | -78.2% (active)
16 | CCCCC[C@H]1C/C=C2/C(=O)C(Cl)=C[C@@H]2C/C=C\CCCC(=O)O1 | -26.7% (active)
17 | Cc1ccc(NC(=O)c2sc3nc4c(cc3c2N)C(=O)CCC4)cc1Cl | 105%
18 | C=C(C)[C@@H]1CC[C@]2(C(=O)N3CCNCC3)CC[C@]3(C)[C@H](CC[C@@H]4[C@@]5(C)C/C(=C/c6ccncc6)C(=O)C(C)(C)[C@@H]5CC[C@]43C)[C@@H]12 | 95%
19 | C=CC1(C)C(O[Si](C)(C)C(C)(C)C)CC2C3OC(=O)NC31c1cccc3c1[C@H](C(=O)N3C)C2(C)C (some centres undefined) | 31.3%
20 | CC1C(=O)CCCC1=O | 122%

Row | Compound | growth
21 | CCCSc1nc(N)nc2nc[nH]c12 | 113%
22 | COc1ccccc1CNCCCN1C(=O)c2ccc3c4c(ccc(c24)C1=O)C(=O)N(CCCNCCCCN)C3=O | -55.7% (active)
23 | CCCCSc1ncnc2c1ncn2C1CCCCO1 (centres undefined) | 122%
24 | Oc1ccc(CN2CCC(N3CCCCC3)CC2)c2cccnc12 | 23.9%
25 | Cc1cc(-c2nnc(/C=C/c3ccc4c(c3)OCO4)o2)n[nH]1 | 54%
26 | O=C(CSc1nnc(Cc2ccccc2Nc2c(Cl)cccc2Cl)n1-c1ccccc1)N1N=C(c2ccc3ccccc3c2)CC1c1ccc(Cl)cc1 (centres undefined) | 114%
27 | O=C1N/C(=C\c2ccccc2)c2ncccc21 | 96.2%
28 | Cc1c(Cl)cccc1NC(=O)c1sc2nc3c(cc2c1N)CN(Cc1ccccc1)CC3 | 29.1%
29 | COc1ccc(C2c3ccc4ccccc4c3Oc3ncn(CCCn4ccnc4)c(=N)c32)cc1OC (centres undefined) | 47.5%
30 | Cc1ccn2c(-c3csc(Nc4cccc(O)c4)n3)c(C)nc2c1 | -33.1% (active)
31 | Cn1ncc2c(=O)nc3c(-c4ccccc4)n[nH]n3c21 | 101%
32 | COc1cc(NC(=O)C#Cc2ccccc2)c(OC)cc1Cl | 70.9%
33 | C[C@]12CC[C@@H]3c4ccc(O)cc4CC[C@H]3[C@@H]1C[C@H](O)[C@@H]2O | 87.1%
34 | N#C/C(=C\c1ccc(Cl)cc1)n1nnc2cc(F)c(F)cc21 | 3.5% (active)
35 | COC(=O)C1=C(C(=O)OC)C23C=C(C)C1C2=C(C)C1(CC1)[C@@](C)(O)C3=O (some centres undefined) | -54.2% (active)
36 | CCOCc1cc(C(C)(C)C)ccc1O | 94.3%
37 | O=[N+]([O-])c1ccc(Oc2cccnc2)c([N+](=O)[O-])c1 | 21.6%
38 | O=C1C=C(O)c2ccccc2C1=O.[Ag] | 99%
39 | COc1cc(C)ccc1C(=O)c1ccc(C)cc1OC | -20.3% (active)
